In the library only some 3.8% were active in any assay of this set; here they are far more common.
ERb SRC1 inh: blocks coactivator binding to human estrogen receptor beta. TR-FRET ER-beta LBD / SRC1-Cy5 peptide binding; receptor agonist-loaded with 1 µM estradiol. actives 1.3% (n = 86,000). AID 633. inhibition, % at 25.6 µM;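 active means compounds whose percent inhibition of the receptor-coactivator binding signal exceeds about 50% in the single-dose screen, limit read from the data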
MT1-MMP txn act: MT1-MMP promoter transcription activation; HT1080 MT1-MMP promoter luciferase reporter, luminescence, overnight; active compounds read high; activation factor at 10 µM; actives 0.16% (n = 86,000);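 active means activation factor of at least 2 for MT1-MMP transcription at 10 µM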
ERa SRC1 pot: enhances coactivator binding to human estrogen receptor alpha; actives 1.3% (n = 86,000); coactivator binding (% of control), % at 25.6 µM; TR-FRET ERalpha-LBD/SRC-Cy5 coactivator binding, 2 h; 100 = basal binding, no effect; P03372; in the data active means activity above about 200%;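 further: binding measured in presence of low estradiol as agonist stimulus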
Target sequence (P03372 whole entry, looked up, the tested form may be a part): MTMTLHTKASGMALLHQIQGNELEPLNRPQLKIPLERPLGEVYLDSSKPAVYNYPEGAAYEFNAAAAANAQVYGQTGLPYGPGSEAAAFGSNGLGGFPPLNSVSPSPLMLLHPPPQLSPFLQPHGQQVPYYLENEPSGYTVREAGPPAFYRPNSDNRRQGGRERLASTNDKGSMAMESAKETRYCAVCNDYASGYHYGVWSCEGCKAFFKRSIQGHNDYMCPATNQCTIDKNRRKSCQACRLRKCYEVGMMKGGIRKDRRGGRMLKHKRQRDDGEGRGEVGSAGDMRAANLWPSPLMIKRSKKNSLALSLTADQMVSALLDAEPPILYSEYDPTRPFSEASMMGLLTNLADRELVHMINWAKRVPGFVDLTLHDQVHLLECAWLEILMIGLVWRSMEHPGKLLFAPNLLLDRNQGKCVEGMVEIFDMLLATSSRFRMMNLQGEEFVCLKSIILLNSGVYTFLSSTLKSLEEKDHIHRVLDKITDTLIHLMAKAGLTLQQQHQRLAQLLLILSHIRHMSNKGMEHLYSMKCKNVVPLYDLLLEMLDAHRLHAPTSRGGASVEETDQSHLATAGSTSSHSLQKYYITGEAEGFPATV
Smad3 FoxH1 inh: Smad3 (human) transcription factor binding inhibition; actives 0.29% (n = 88,000); TR-FRET Smad3/Dy647-FoxH1 peptide binding, europium anti-His; inhibition, % at 25 µM; P84022;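 active means compounds that reduce the energy-transfer binding signal between the protein and its labelled peptide by more than half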
ERa SRC1 inh: blocks coactivator binding to human estrogen receptor alpha; P03372; TR-FRET ER-alpha LBD / SRC-1 peptide, estradiol-bound; inhibition, % at 25.6 µM; actives 1.7% (n = 86,000); in the data active means inhibition above about 50%
Calb biofilm kill: kills Candida albicans biofilms; C. albicans biofilm + clotrimazole, Alamar Blue; inhibition, % at 6 µM; actives 0.14% (n = 85,000); AID 834;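 active means inhibition above 20%; inactive means inhibition below 20%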;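 further: preformed 24 hr biofilms exposed to compound for 48 hr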
Numbers stand for hits; [ ] = dose if it differs, or a comment.

`Cc1cc(C)cc(N(C(C)C(=O)NCCC2=CCCCC2)S(C)(=O)=O)c1` (configuration not stated) gave ERb SRC1 inh inactive, MT1-MMP txn act inactive, ERa SRC1 pot inactive, Smad3 FoxH1 inh inactive, ERa SRC1 inh inactive and Calb biofilm kill inactive.
For c1ccc(Cn2nnc3c(NCc4ccc5c(c4)OCO5)nc(C4CC4)nc32)cc1 the results were ERb SRC1 inh inactive, MT1-MMP txn act inactive, ERa SRC1 pot inactive, Smad3 FoxH1 inh inactive, ERa SRC1 inh 79[fluorescence artefact?] and Calb biofilm kill inactive.
Screening Cc1cc(=O)c2ccc3ccccc3c2[nH]1 returned ERb SRC1 inh inactive, MT1-MMP txn act inactive, ERa SRC1 pot inactive, Smad3 FoxH1 inh inactive, ERa SRC1 inh inactive and Calb biofilm kill inactive.
`COc1cccc(-n2c(SCC(N)=O)nc3c([nH]c4ccccc43)c2=O)c1` gave ERb SRC1 inh inactive, MT1-MMP txn act inactive, ERa SRC1 pot 633[fluorescence artefact?], Smad3 FoxH1 inh inactive, ERa SRC1 inh inactive and Calb biofilm kill inactive.
For O=C(NCCN1CCOCC1)NC1(C(F)(F)F)Oc2ccccc2O1 the results were ERb SRC1 inh inactive, MT1-MMP txn act inactive, ERa SRC1 pot 617[fluorescence artefact?], Smad3 FoxH1 inh inactive, ERa SRC1 inh inactive and Calb biofilm kill inactive.
Screening COc1cc(-c2nc(-c3ccc(Br)o3)no2)cc(OC)c1OC returned ERb SRC1 inh inactive, MT1-MMP txn act inactive, ERa SRC1 pot inactive, Smad3 FoxH1 inh inactive, ERa SRC1 inh inactive and Calb biofilm kill inactive.
Screening COc1ccc(-c2noc(-c3ccc(Br)o3)n2)cc1OC returned ERb SRC1 inh inactive, MT1-MMP txn act inactive, ERa SRC1 pot 386.7[fluorescence artefact?], Smad3 FoxH1 inh inactive, ERa SRC1 inh inactive and Calb biofilm kill inactive.
COc1ccc(-c2nn[nH]n2)cc1OC was read as ERb SRC1 inh inactive, MT1-MMP txn act inactive, ERa SRC1 pot inactive, Smad3 FoxH1 inh inactive, ERa SRC1 inh inactive and Calb biofilm kill inactive.
C=C(CC(=O)O)C(=O)O (tested in a mixture with another compound) was read as Smad3 FoxH1 inh 86.6.
`O=C(O)CCSCc1ccccc1` gave Smad3 FoxH1 inh inactive.
COc1ccc(C(=O)N2CCCN(C)CC2)cc1S(=O)(=O)N1CCCc2ccccc21 was read as ERb SRC1 inh inactive, MT1-MMP txn act inactive, ERa SRC1 pot 225, Smad3 FoxH1 inh inactive, ERa SRC1 inh inactive and Calb biofilm kill inactive.
For COc1ccc(NC(=O)C2CCCO2)cc1OC (configuration not stated) the results were ERb SRC1 inh inactive, MT1-MMP txn act inactive, ERa SRC1 pot inactive, Smad3 FoxH1 inh 72, ERa SRC1 inh inactive and Calb biofilm kill inactive.
Screening C/C(N)=C(/C#N)C(=O)CSc1nnnn1-c1ccc(C)cc1 returned ERb SRC1 inh 64, MT1-MMP txn act inactive, ERa SRC1 pot inactive, Smad3 FoxH1 inh inactive, ERa SRC1 inh 51[fluorescence artefact?] and Calb biofilm kill inactive.
For C[C@@H]1CC[C@H]2[C@H](C)[C@@H]3[C@@H](C[C@H]4[C@H]5CC=C6C[C@@H](O)CC[C@]6(C)[C@@H]5C[C@@H](O)[C@]34C)N2C1 the results were Smad3 FoxH1 inh inactive.
For CC(=O)c1ccc(NC(=O)c2ccc3nc(-c4ccco4)c(-c4ccco4)nc3c2)cc1 the results were ERb SRC1 inh 95[fluorescence artefact?], ERa SRC1 pot inactive, Smad3 FoxH1 inh inactive, ERa SRC1 inh 92[fluorescence artefact?] and Calb biofilm kill inactive.
For O=C1CC(c2ccc(F)cc2)Cc2nc(NCC3CCCO3)ncc21 (configuration not stated) the results were ERb SRC1 inh inactive, MT1-MMP txn act inactive, ERa SRC1 pot inactive, Smad3 FoxH1 inh inactive, ERa SRC1 inh 59.8 and Calb biofilm kill inactive.
Screening CSc1nc2ccc3nc(NC(=O)c4ccc(Cl)s4)sc3c2s1 returned ERb SRC1 inh inactive, ERa SRC1 pot inactive, Smad3 FoxH1 inh inactive, ERa SRC1 inh 59[fluorescence artefact?] and Calb biofilm kill inactive.
Screening COC(=O)[C@@]1(Cc2ccc(F)cc2)[C@H]2c3cc(C(=O)N(C)C)n(Cc4c(CO)[nH]cc(C)c4=O)c3C[C@H]2CN1C(=O)c1ccccc1 returned MT1-MMP txn act inactive.
For O=C(NCCc1ccccc1)C1CCN(S(=O)(=O)c2cccnc2)CC1 the results were ERb SRC1 inh inactive, MT1-MMP txn act inactive, ERa SRC1 pot inactive, Smad3 FoxH1 inh inactive, ERa SRC1 inh 58[fluorescence artefact?] and Calb biofilm kill 22.
For Cn1c(C(=O)NC2CCCCCC2)cc2c(=O)n(C)c3ccccc3c21 the results were ERb SRC1 inh inactive, MT1-MMP txn act inactive, ERa SRC1 pot 223[fluorescence artefact?], Smad3 FoxH1 inh inactive, ERa SRC1 inh inactive and Calb biofilm kill inactive.
`CSc1nnc(Cc2cc(=O)[nH]c(=O)[nH]2)n1-c1cc(C)ccc1C` gave ERb SRC1 inh inactive, MT1-MMP txn act inactive, ERa SRC1 pot inactive, Smad3 FoxH1 inh inactive, ERa SRC1 inh inactive and Calb biofilm kill inactive.
COC(=O)c1cc2ccccc2oc1=O was read as ERb SRC1 inh inactive, MT1-MMP txn act inactive, ERa SRC1 pot inactive, Smad3 FoxH1 inh inactive, ERa SRC1 inh inactive and Calb biofilm kill inactive.
O=C(O)C[C@H](Cc1ccccc1)C(=O)O was read as Smad3 FoxH1 inh inactive.
Screening Cc1ccc(S(=O)(=O)Oc2cc(N)c3c(n2)CCC3)cc1 returned Smad3 FoxH1 inh inactive.
Screening Cc1cc(C)c2c(=O)[nH]n(C(C)C)c2n1 returned ERb SRC1 inh inactive, MT1-MMP txn act inactive, ERa SRC1 pot 295, Smad3 FoxH1 inh inactive, ERa SRC1 inh inactive and Calb biofilm kill inactive.
For CCn1nc(C)c(NC(=O)CSc2nnc(-c3ccco3)n2C)c1C the results were ERb SRC1 inh inactive, MT1-MMP txn act inactive, ERa SRC1 pot inactive, Smad3 FoxH1 inh inactive, ERa SRC1 inh inactive and Calb biofilm kill inactive.
Screening O=c1[nH]c2cc3c(cc2cc1CN(Cc1ccccc1)Cc1nnnn1Cc1ccco1)OCCO3 returned ERb SRC1 inh inactive, MT1-MMP txn act inactive, ERa SRC1 pot 216, Smad3 FoxH1 inh inactive, ERa SRC1 inh inactive and Calb biofilm kill inactive.
Screening COc1ccc2c(c1)C(=NN)c1cc(OC)ccc1-2 returned ERb SRC1 inh inactive, MT1-MMP txn act inactive, ERa SRC1 pot inactive, Smad3 FoxH1 inh inactive, ERa SRC1 inh inactive and Calb biofilm kill inactive.
For c1ccc(-c2nnc(-c3ccccn3)nn2)nc1 the results were ERb SRC1 inh inactive, MT1-MMP txn act inactive, ERa SRC1 pot inactive, Smad3 FoxH1 inh inactive, ERa SRC1 inh inactive and Calb biofilm kill inactive.
Screening Cc1nn(-c2ccc(S(=O)(=O)O)cc2)c(O)c1N=Nc1ccc(-c2ccc(N=Nc3ccc4c(S(=O)(=O)O)cc(S(=O)(=O)O)c(N)c4c3O)c(O)c2)cc1O.[Cu].[Cu] returned Smad3 FoxH1 inh 101.0.
COC(=O)[C@@]1(Cc2ccc(OC)cc2)[C@H]2c3cc(C(=O)N4CCCC4)n(Cc4ccc(O)c(OC)c4)c3C[C@H]2CN1C(=O)c1ccccc1 was read as MT1-MMP txn act inactive.
Screening O=C(O)/C=C(/CC(=O)O)C(=O)O returned Smad3 FoxH1 inh inactive.
For O=C(N/N=C/c1cccc(O)c1)c1ccncc1 the results were Smad3 FoxH1 inh inactive.
